{
  "source": "paper PMC9574860",
  "about": "“Chemical Toolkit for PARK7: Potent, Selective, and High-Throughput” (Journal of Medicinal Chemistry, 2022)",
  "note": "Out of some 7,900 compounds screened, about 400 (5.1%) showed an effect of 50% or more. This is one part of a sample in which strong results are shown more often than they occur.",
  "data": [
    {"biological_target": "Parkinson's disease protein 7 (PARK7/DJ1) (human, UniProt Q99497)", "sequence (Q99497 whole entry, looked up, the tested form may be a part)": "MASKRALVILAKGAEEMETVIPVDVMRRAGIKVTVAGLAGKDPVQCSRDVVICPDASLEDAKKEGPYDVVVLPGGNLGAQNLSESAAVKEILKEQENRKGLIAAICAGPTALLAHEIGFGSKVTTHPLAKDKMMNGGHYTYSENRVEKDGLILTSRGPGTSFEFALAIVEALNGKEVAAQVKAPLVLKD", "assay": "primary screen, percent inhibition; read as competition with a fluorescent probe by fluorescence polarization; higher = more effect of the substance", "details": "100 µM", "in_short": "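Covalent fragments at 100 μM final were incubated 2 h with 0.2 μM PARK7, then 20 nM probe JYQ-107 added for a further 2 h. Fluorescence polarization read at 480/520 nm; relative FP loss versus reference controls gave remaining enzyme activity.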", "units": {"Inhibition %": "%"}, "values": [
      {"smiles": "C=CC(=O)N(Cc1cncs1)C1CCN(C(C)=O)CC1", "Inhibition %": 5.13},
      {"smiles": "O=C(CCl)Nc1ccccc1C(F)(F)F", "Inhibition %": 11.7},
      {"smiles": "O=C(N[C@H]1CC[C@@H](CS(=O)(=O)F)C1)C1CCOCC1", "note": "(racemic)", "Inhibition %": 77.4},
      {"smiles": "O=C(CCl)NC(=O)Nc1ccc(Br)cc1", "Inhibition %": 23.3},
      {"smiles": "O=c1c2ccccc2ccn1CCS(=O)(=O)F", "Inhibition %": 95.1},
      {"smiles": "Cn1ccc(NS(=O)(=O)c2cccc(S(=O)(=O)F)c2)n1", "Inhibition %": 97.7},
      {"smiles": "C=CC(=O)Nc1cc(S(=O)(=O)N(C)C)ccc1Cl", "Inhibition %": 6.55},
      {"smiles": "N#Cc1[nH]ccc2nccc1-2", "Inhibition %": 18.7},
      {"smiles": "N#CC(=Cc1ccc(N2CCOCC2)cc1)C(N)=O", "Inhibition %": 12.7},
      {"smiles": "CCOc1cc(C)c(C)cc1S(=O)(=O)n1ccnc1C", "Inhibition %": 2.71},
      {"smiles": "N#Cc1nc(C2CC2)oc1N1CCN(C(=O)C2CC2)CC1", "Inhibition %": 5.36},
      {"smiles": "O=C(CCl)Nc1cc2ccccc2cc1C(=O)O", "Inhibition %": 66.3},
      {"smiles": "O=C(O)c1ccc(NS(=O)(=O)C=Cc2ccccc2)cc1", "Inhibition %": 6.88},
      {"smiles": "O=C(CCl)Nc1ccccc1S(=O)(=O)C(F)F", "Inhibition %": 6.1},
      {"smiles": "O=C(CCl)NCc1ccc(N2CCOCC2)nc1", "Inhibition %": 15.2},
      {"smiles": "C=CC(=O)N1CCc2c(cccc2C(F)(F)F)C1", "Inhibition %": -3.37},
      {"smiles": "C=CC(=O)NCC1CCCOC1c1ccc(C)cc1", "note": "(stereo not shown)", "Inhibition %": 9.55},
      {"smiles": "Fc1ccc(C2CO2)nc1", "note": "(stereo not shown)", "Inhibition %": 4.53},
      {"smiles": "CCc1ccc(B2OC(C)(C)C(C)(C)O2)n1C(=O)OC(C)(C)C", "Inhibition %": 5.89},
      {"smiles": "CCCC(C#N)NS(=O)(=O)c1cccc(S(=O)(=O)F)c1", "note": "(stereo not shown)", "Inhibition %": 96.8},
      {"smiles": "CC1(c2ccc(S(=O)(=O)F)cc2)OCCO1", "Inhibition %": 6.74},
      {"smiles": "CCN(CC)C(=O)c1ccc(NC(=O)CCl)cc1", "Inhibition %": 43.2},
      {"smiles": "O=C(O)CNC(=O)C12CC3CC(CC(Cl)(C3)C1)C2", "Inhibition %": 7.56},
      {"smiles": "C=CC(=O)N1CCCN(Cc2nccn2C)CC1", "Inhibition %": 10.6},
      {"smiles": "O=C(NCCC(=O)N1CCCCC1)c1cc(S(=O)(=O)F)c[nH]1", "Inhibition %": 5.43},
      {"smiles": "CC(C)NC(=O)C(C#N)=Cc1ccccc1Cl", "Inhibition %": 6.2},
      {"smiles": "O=C(c1cccs1)N1CCC(CS(=O)(=O)F)CC1", "Inhibition %": 35.6},
      {"smiles": "O=C(CCl)Nc1ccccc1Oc1ccccc1", "Inhibition %": 6.38},
      {"smiles": "O=S(=O)(F)c1ccc(Cl)c(S(=O)(=O)F)c1", "Inhibition %": -3.28},
      {"smiles": "Cc1ccc(C=CS(=O)(=O)NCC(=O)O)cc1", "Inhibition %": 81.7},
      {"smiles": "Cc1ccc(-n2cnc(Cl)c2C#N)cc1", "Inhibition %": 6.79},
      {"smiles": "O=C(O)Cc1ccccc1CS", "Inhibition %": 89.6},
      {"smiles": "O=C(Nc1ccc(CNC(=O)n2ccnc2)cc1)C1CC1", "Inhibition %": 92.1},
      {"smiles": "C=CC(=O)N1CCOCC1c1c(C)nn(C)c1C", "note": "(stereo not shown)", "Inhibition %": 12.6},
      {"smiles": "NS(=O)(=O)c1cccc(NC(=O)CCCl)c1", "Inhibition %": 4.37},
      {"smiles": "C=CC(=O)N1CC(=O)NC2CCCCC21", "note": "(stereo not shown)", "Inhibition %": 24.2},
      {"smiles": "Nc1cc(N)nc(S)n1", "Inhibition %": 6.46},
      {"smiles": "CCN(C(=O)CCl)c1ccc(F)cc1", "Inhibition %": 31.3},
      {"smiles": "CC1CC(N2CCc3c(nc(C4CC4)n3C)C2)C(=O)O1", "note": "(stereo not shown)", "Inhibition %": 5.37},
      {"smiles": "Cc1oc(C(=O)O)cc1C(=O)CCl", "Inhibition %": 92.2},
      {"smiles": "CN(C)S(=O)(=O)c1cccc(NC(=O)CCl)c1", "Inhibition %": 15.5},
      {"smiles": "Cl.O=C(CCl)Nc1ncc[nH]1", "Inhibition %": 1.78},
      {"smiles": "CC(C)(C)OC(=O)N[C@@H]1CC[C@H](CS(=O)(=O)F)C1", "note": "(racemic)", "Inhibition %": 87.2},
      {"smiles": "CCn1cc(C2NC(=O)C23CCOCC3)cn1", "note": "(stereo not shown)", "Inhibition %": 2.01},
      {"smiles": "Cl.O=S(=O)(F)CC1CCCNC1", "note": "(stereo not shown)", "Inhibition %": 7.49},
      {"smiles": "Cc1ccc(OC2CCCC2)c(B(O)O)c1", "Inhibition %": 2.59},
      {"smiles": "Cc1cc(C=C(C#N)C(=O)NCC2CCCO2)ccc1F", "note": "(stereo not shown)", "Inhibition %": 2.68},
      {"smiles": "C=CC(=O)NCCC(=O)N1c2ccccc2CCC1C", "note": "(stereo not shown)", "Inhibition %": 5.89},
      {"smiles": "COc1cc(C=C(C#N)C(=O)NC(C)C)cc(Cl)c1O", "Inhibition %": -0.272},
      {"smiles": "Cc1ccc(N)cc1S(=O)(=O)F", "Inhibition %": 95.9},
      {"smiles": "C=CC(=O)N1CCN(c2cccc(OC(F)F)c2)CC1", "Inhibition %": 6.79},
      {"smiles": "O=C(CCl)Nc1ccc(Br)cc1C(=O)O", "Inhibition %": 46.1},
      {"smiles": "CC1(C)OB(c2cccc(CN3CCCC3)c2)OC1(C)C.Cl", "Inhibition %": 6.39},
      {"smiles": "CNC1CCCN(C(=O)C=Cc2cncc(F)c2)C1", "note": "(stereo not shown)", "Inhibition %": 29.3},
      {"smiles": "CCOc1ccc(S(=O)(=O)n2nc(C)cc2C)cc1", "Inhibition %": 3.86},
      {"smiles": "COc1ccc(NC(=O)C(C#N)=Cc2ccco2)cn1", "Inhibition %": 10.5},
      {"smiles": "O=C(CCl)Nc1ccc(OC(F)F)c(Cl)c1", "Inhibition %": 45.8},
      {"smiles": "CC(C)(C)n1nccc1B1OC(C)(C)C(C)(C)O1", "Inhibition %": 6.06},
      {"smiles": "C=CC(=O)N1CCC(c2ccc(C)nc2)CC1", "Inhibition %": 4.08},
      {"smiles": "CCn1nc(C)c(C(=O)Nc2cccc(S(=O)(=O)F)c2)c1Cl", "Inhibition %": 8.14},
      {"smiles": "COc1ccc(C(=O)CCl)cc1Cl", "Inhibition %": 95.9},
      {"smiles": "COc1ccc(CCNC(=O)n2ccnc2)cc1OC", "Inhibition %": 10.3},
      {"smiles": "CC1CC1C(=O)N1CCC(CS(=O)(=O)F)C1", "note": "(stereo not shown)", "Inhibition %": 96.8},
      {"smiles": "O=C(CCl)Nc1ccc2c(c1)OC1(CCCCC1)O2", "Inhibition %": 93.3},
      {"smiles": "Cc1csc(C(C#N)=Cc2cnn(C)c2)n1", "Inhibition %": 11.9},
      {"smiles": "CN(C)S(=O)(=O)c1ccc(S)nc1", "Inhibition %": 31.2},
      {"smiles": "CC1(C(=O)Nc2cccc(S(=O)(=O)F)c2)CCCC1", "Inhibition %": 97.7},
      {"smiles": "CS(=O)(=O)NC1CCCN(C(=O)C=Cc2cccnc2)C1", "note": "(stereo not shown)", "Inhibition %": 5.3},
      {"smiles": "O=C(CCl)Nc1ccc(Cl)cc1C(=O)O", "Inhibition %": 52.4},
      {"smiles": "CN(C)C=C(C#N)c1ccccn1", "Inhibition %": 19.1},
      {"smiles": "O=S(=O)(F)c1ccc(S(=O)(=O)NC2CCCC2O)cc1", "note": "(stereo not shown)", "Inhibition %": 16.5},
      {"smiles": "CN(Cc1cccc(F)c1)S(=O)(=O)F", "Inhibition %": 8.98},
      {"smiles": "O=c1onc(-c2ncccn2)n1Cc1ccccc1F", "Inhibition %": 1.26},
      {"smiles": "O=C(CCCl)N1CCN(c2ncccn2)CC1", "Inhibition %": 3.8},
      {"smiles": "O=C(c1ccccc1)N1CCC(CCl)C1", "note": "(stereo not shown)", "Inhibition %": 2.86},
      {"smiles": "Nc1cncc(S(=O)(=O)F)c1", "Inhibition %": 95.6},
      {"smiles": "CC(C#N)NS(=O)(=O)c1cccc(S(=O)(=O)F)c1", "note": "(stereo not shown)", "Inhibition %": 102},
      {"smiles": "COC(=O)c1cccc(S(=O)(=O)F)n1", "Inhibition %": 7.02},
      {"smiles": "O=c1onc(-c2ncccn2)n1Cc1ccc(Cl)s1", "Inhibition %": 2.32},
      {"smiles": "CN(Cc1cc(C#N)ccc1F)C(=O)CCl", "Inhibition %": 50.3},
      {"smiles": "C=CC(=O)N1CCC(CCC#N)CC1", "Inhibition %": 8.36},
      {"smiles": "C=CC(=O)N1CCCC(N(C)Cc2noc(C)n2)CC1", "note": "(stereo not shown)", "Inhibition %": 1.13},
      {"smiles": "N#CC(=Cc1ccc(N)cc1)C(N)=O", "Inhibition %": 8.09},
      {"smiles": "N#Cc1cnccc1S", "Inhibition %": 92.5},
      {"smiles": "CN(c1ccccc1)S(=O)(=O)C=Cc1ccccc1", "Inhibition %": 4.34}
    ]}
  ]
}
